Measured values reported in PubChem BioAssay AID1224856 (National Center for Advancing Translational Sciences (NCATS), 2016).
Results filed as inconclusive are left out. Calls of active or inactive are those of the source. Calls follow the shape of the dose curve; as a rule, active = well fitted curve in the direction sought with a large enough effect; inconclusive = small, poorly fitted or top-dose-only effect, or another doubt; inactive = no such curve, though single readings can be large or run the other way.

Test: Cell viability assay for measurement of the protective activity of small molecules against cell death caused by Zika virus infection in human astrocytes
Settings: human astrocytes ZIKV-induced death, ATP luminescence, 72 h; series mostly up to 46.1 µM; protection from virus-induced death: at the top concentration
Procedure, shortened: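 Protection against Zika-induced death was measured in human astrocytes infected at 2 FFU/cell one hour after compound addition. After 72 h at 37 °C, ATP luminescence was read and converted to percent inhibition of the viability decrease.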

Compound	protection from virus-induced death	Potency
COc1ccc(-c2cc(=S)ss2)cc1	3.7% (inactive)	–
CCOC1OC(=O)C[C@H]1NC(=O)[C@@H]1CCCN1C(=O)[C@@H](NC(=O)c1ccc(N)c(Cl)c1)C(C)(C)C (stereo partly specified)	1.13% (inactive)	–
Cc1ccc(C(=O)c2ccc(CC(=O)O)n2C)cc1	-3.13% (inactive)	–
C[C@H](NC(=O)C(=O)Nc1ccccc1C(C)(C)C)C(=O)N[C@@H](CC(=O)O)C(=O)COc1c(F)c(F)cc(F)c1F	–	3.88 µM (active)
O=C(/C=C/c1ccc(O)cc1)c1ccc(O)cc1O	16.2% (inactive)	–
Cc1c(C(=O)O)c(O)cc2c1C(=O)c1c(O)c([C@@H]3O[C@H](CO)[C@@H](O)[C@H](O)[C@H]3O)c(O)c(O)c1C2=O	-2.94% (inactive)	–
c1ccc2[nH]c(-c3cscn3)nc2c1	-4.09% (inactive)	–
O=c1c2ccccc2[se]n1-c1ccccc1	-9.75% (inactive)	–
O[C@@H](COc1cccc2ncccc12)CN1CCN(C2c3ccccc3[C@@H]3[C@H](c4ccccc42)C3(F)F)CC1 (stereo partly specified)	-6.34% (inactive)	–
CC(C)N[C@@H]1CCn2c(=O)[nH]c3cccc(c32)[C@@H]1O	-5.21% (inactive)	–
C[C@@H](N)c1ccc(C(=O)Nc2ccnc3[nH]ccc23)cc1	6.59% (inactive)	–
COC1(CS(=O)c2ccccc2)CCN(CCc2c[nH]c3ccc(F)cc23)CC1 (stereo unspecified)	-3.55% (inactive)	–
NC1CCC(Nc2nc(Nc3ccc(C(=O)N4CCCCC4)cc3)c3ncn(-c4cccc(F)c4)c3n2)CC1 (stereo unspecified)	-10.1% (inactive)	–
Cc1cccc(C#Cc2ccccc2)n1	-0.738% (inactive)	–
Cc1ccc([N+](=O)[O-])[c]2c1[O][Hg]2	-10.2% (inactive)	–
CC[C@]1(O)C[C@H]2CN(CCc3c([nH]c4ccccc34)[C@@](C(=O)OC)(c3cc4c(cc3OC)N(C=O)[C@H]3[C@@](O)(C(=O)OC)[C@H](OC(C)=O)[C@]5(CC)C=CCN6CC[C@]43[C@@H]65)C2)C1	0.154% (inactive)	–
C=CCCCCCCCCC(=O)O	3.75% (inactive)	–
CC1(C)OC2=C(C(=O)c3ccccc3C2=O)[C@H](NCc2ccccc2)[C@H]1O	-10.5% [at 88.3 µM] (inactive)	–
COc1cccc(-c2ccc(NC(=O)C3=C(C(=O)O)CCC3)c(F)c2)c1	4.42% (inactive)	–
CC(C(=O)O)c1ccc(C(=O)c2ccccc2)s1 (stereo unspecified)	-0.72% (inactive)	–
COc1cc(NC(C)CCCN)c2ncccc2c1 (stereo unspecified)	2.41% (inactive)	–
O=C(/C=C/c1ccccc1)NCCO	-2% (inactive)	–
COc1ccc(CC2=NN3C([C@@H](CCc4ccccc4)[C@@H](C)O)=NC(C)C3C(=O)N2)cc1OC (stereo partly specified)	-2.71% (inactive)	–
Cc1nc(N)sc1-c1ccnc(Nc2ccc(N3CCOCC3)cc2)n1	1.74% (inactive)	–
CC(C)[N+](C)(CCC(C(N)=O)(c1ccccc1)c1ccccc1)C(C)C	2.09% (inactive)	–
O=C(Oc1ccccc1)c1cccc(C(=O)Oc2ccccc2)c1	3.3% [at 96.3 µM] (inactive)	–
